The record followed here is PubChem BioAssay (Tox21).

Molecules are shown by their SMILES. Records with an inconclusive call do not appear. A call without a number means that no potency is given here. The source made the active and inactive calls. Calls follow the shape of the dose curve; as a rule, active = well fitted cell-killing curve with a large enough effect in the repeat runs; inconclusive = weak or mixed curves, or effect the other way; inactive = flat fitted curve, though single readings scatter.

Assay [1] can be described thus: cAMP Responsive Elements (CRE) small molecule antagonists, cell-based qHTS assay: qHTS cell viability counter screen (AID 2060913). Also: nearly all actives have a fitted effect of over 40% in size. The conditions noted are these: CRE-bla HEK293T viability, CellTiter-Glo luminescence, 5 h; series mostly up to 92.4 µM. Summed up: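 Cytotoxicity read in the same wells as the CRE-bla HEK293T antagonist assay: after 3 h compound with 0.25 uM NKH477 final and 2 h beta-lactamase substrate, CellTiter-Glo luminescence measured.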

The nature of assay [2]: cAMP Responsive Elements (CRE) small molecule agonists, cell-based qHTS assay: qHTS cell viability counter screen (AID 2060914). Also: nearly all actives have a fitted effect of over 50% in size. The conditions noted are these: CRE-bla HEK293T viability, CellTiter-Glo luminescence, 5 h; series mostly up to 92.4 µM. An outline of the steps: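 Cells are seeded and incubated 18 h, treated with compounds in DMSO for 3 h, read for the bla reporter, then given CellTiter-Glo; luminescence is measured after 30 min at room temperature.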

For the compound `Cn1cnc2c1c(=O)[nH]c(=O)n2C`, the Potency result in assay [1] and in assay [2] was “inactive” each time.
As for `CN1Cc2c(N)cccc2C(c2ccccc2)C1` (stereo unspecified), the Potency entry in assay [1] and in assay [2] was “inactive” each time.
As to `Cc1cc(OI)c(C(C)C)cc1-c1cc(C(C)C)c(OI)cc1C`, the Potency entry in assay [1] and in assay [2] was “inactive” throughout.
With `CC(C)CCCO`, the Potency result in assay [1] and in assay [2] was “inactive” each time.
Turning to `CCCCCCCC/C=C\CCCCCCCC(=O)O`, the Potency entry in assay [1] and in assay [2] was “inactive” throughout.
As for `O=C(OCC(COC(=O)c1ccccc1)(COC(=O)c1ccccc1)COC(=O)c1ccccc1)c1ccccc1`, the Potency result in assay [1] and in assay [2] was “inactive” in each case.
As to `CCCCC1C(=O)N(c2ccccc2)N(c2ccc(O)cc2)C1=O` (stereo unspecified), the Potency entry in assay [1] and in assay [2] was “inactive” throughout.
With `C=Cc1ccccc1C=C`, the Potency entry in assay [1] and in assay [2] was “inactive” throughout.
As for `CCOC(=O)n1ccn(C)c1=S`, the Potency entry in assay [1] and in assay [2] was “inactive” throughout.
As to `O[C@@H]([C@H](O)[C@H](O)CBr)[C@H](O)CBr`, the Potency result in assay [1] and in assay [2] was “inactive” each time.
Turning to `CC(C)C[C@@H]1[C@H](c2ccccc2)OC(=O)N1CCCN1CCCCCC1`, the Potency result in assay [1] and in assay [2] was “inactive” each time.
As for `C=C(C)C1CC=C(C)C(O)C1` (stereo unspecified), the Potency result in assay [1] and in assay [2] was “inactive” throughout.
Consider `CC(C)CC(C)(C)C`, for which the Potency entry in assay [1] and in assay [2] was “inactive” throughout.
For `CC(C)=CCC/C(C)=C/CC/C(C)=C/C(=O)OCC(=O)[C@@]1(O)CC[C@H]2[C@@H]3CCC4=CC(=O)C=C[C@]4(C)[C@H]3[C@@H](O)C[C@@]21C`, the Potency entry in assay [1] and in assay [2] was “inactive” in each case.
For `O=C(O)Cn1c(C(=O)Nc2nc(-c3ccccc3Cl)cs2)cc2ccccc21`, the Potency entry in assay [1] and in assay [2] was “inactive” in each case.
Consider `C1=CCC(c2ccccc2)CC1` (stereo unspecified), for which the Potency entry in assay [1] and in assay [2] was “inactive” each time.
As to `CC(C)(C)C(=O)NCCCC(=O)O`, the Potency entry in assay [1] and in assay [2] was “inactive” each time.
Take `O=C(NCCO[N+](=O)[O-])c1cccnc1`: the Potency result in assay [1] and in assay [2] was “inactive” each time.
For the compound `CC(=O)Oc1cc2c(s1)CCN(C(C(=O)C1CC1)c1ccccc1F)C2` (stereo unspecified), the Potency entry in assay [1] and in assay [2] was “inactive” each time.
Turning to `N#C/C(=C1/SC[C@@H](c2ccc(Cl)cc2Cl)S1)n1ccnc1`, the Potency entry in assay [1] and in assay [2] was “inactive” each time.
For `CCO[Si](CCCNC(N)=O)(OCC)OCC`, the Potency entry in assay [1] and in assay [2] was “inactive” throughout.
As to `O=C(CCCl)NCc1ccccc1`, the Potency result in assay [1] and in assay [2] was “inactive” throughout.
As to `COC(=O)c1ccccc1O`, the Potency entry in assay [1] and in assay [2] was “inactive” each time.
As to `CCC(C)(C)OC`, the Potency entry in assay [1] and in assay [2] was “inactive” in each case.
Take `CC(C)(Sc1cc(C(C)(C)C)c(O)c(C(C)(C)C)c1)Sc1cc(C(C)(C)C)c(O)c(C(C)(C)C)c1`: the Potency entry in assay [1] and in assay [2] was “inactive” throughout.
For `NC(=O)NC1NC(=O)NC1=O` (stereo unspecified), the Potency entry in assay [1] and in assay [2] was “inactive” throughout.
Consider `OC[C@H]1O[C@@H](O[C@@H]2[C@@H](CO)O[C@](O)(CO)[C@H]2O)[C@H](O)[C@@H](O)[C@H]1O`, for which the Potency entry in assay [1] and in assay [2] was “inactive” throughout.
Take `Cc1ccc(Nc2ccc(O)c3c2C(=O)c2ccccc2C3=O)cc1`: the Potency result in assay [1] and in assay [2] was “inactive” each time.
Regarding `CN[C@@H]1[C@@H](O)[C@@H](O[C@@H]2[C@H](O)[C@H](O[C@H]3OC(CN)=CC[C@H]3N)[C@@H](N)C[C@H]2N)OCC1(C)O` (stereo partly specified), the Potency entry in assay [1] and in assay [2] was “inactive” throughout.
On to `Nc1ncn([C@@H]2O[C@H](CO)[C@@H](O)[C@H]2O)c(=O)n1`, for which the Potency result in assay [1] and in assay [2] was “inactive” in each case.
For the compound `CN(C)c1ccc(CCO)cc1`, the Potency result in assay [1] and in assay [2] was “inactive” each time.
As to `C[C@]12CC[C@@H]3c4ccc(O)cc4CC[C@H]3[C@@H]1CC[C@H]2O`, the Potency entry in assay [1] and in assay [2] was “inactive” throughout.
Take `CCCCCCCC/C=C/CCCCCCCC1=NCCN1CCO`: the Potency result in assay [1] and in assay [2] was “inactive” each time.
In the case of `O=C1OC2(c3ccccc31)c1ccc(O)c(Br)c1Oc1c2ccc(O)c1Br`, the Potency result in assay [1] and in assay [2] was “inactive” throughout.
For `NC(=O)C(=O)N/N=C/c1ccc([N+](=O)[O-])o1`, the Potency result in assay [1] and in assay [2] was “inactive” in each case.
With `O=[N+]([O-])C(CO)(CO)CO`, the Potency result in assay [1] and in assay [2] was “inactive” throughout.
As to `C#C[C@]1(O)CC[C@H]2[C@@H]3CCc4cc(O)ccc4[C@H]3CC[C@@]21C`, the Potency result in assay [1] and in assay [2] was “inactive” in each case.
For `C[N+]1(C)CCC(=C(c2ccccc2)c2ccccc2)CC1`, the Potency result in assay [1] and in assay [2] was “inactive” throughout.
Turning to `COc1ccccc1N1CCN(CC(O)COc2cccc3ccccc23)CC1` (stereo unspecified), the Potency entry in assay [1] and in assay [2] was “inactive” throughout.
Consider `CC(C)=CCCC(C)CC(=O)O` (stereo unspecified), for which the Potency result in assay [1] and in assay [2] was “inactive” in each case.
`CCC(C)CO` (stereo unspecified): the Potency entry in assay [1] and in assay [2] was “inactive” each time.
For the compound `C[Si](C)(C)O[Si](C)(C)O[Si](C)(C)C`, the Potency result in assay [1] and in assay [2] was “inactive” each time.
With `NC(N)=NS(=O)(=O)c1ccc(N)cc1`, the Potency result in assay [1] and in assay [2] was “inactive” each time.
As for `COc1cc(C=C2CCC/C(=C\c3ccc(O)c(OC)c3)C2=O)ccc1O`, the Potency result in assay [1] and in assay [2] was “inactive” throughout.
For the compound `CC(C)c1ccc(C=O)cc1`, the Potency result in assay [1] and in assay [2] was “inactive” throughout.
As for `N[C@@H](CS)C(=O)O`, the Potency result in assay [1] and in assay [2] was “inactive” in each case.
On to `Cc1ccc(S(=O)(=O)NC(=O)NC2CCCC2)cc1`, for which the Potency entry in assay [1] and in assay [2] was “inactive” each time.
Take `CC1CC(=O)NN=C1c1ccc(NCC(C)(C)NCC(O)COc2cc(Cl)ccc2C#N)cc1` (stereo unspecified): the Potency result in assay [1] and in assay [2] was “inactive” each time.
